Measurements reported in ChEMBL document CHEMBL3988442, “University of Dundee, Small-Polar-MMV Screening Library” (2021).
Hit rate of the full screen: of about 48,000 compounds, about 13,000 (27%) showed an effect of 50% or more. Some of the results follow.

What follows are compounds tested on Wolbachia pipientis (assay: Anti-Wolbachia Cell-Based Screen). Conditions: 5 µM.
Type: functional
Parameters: scale not given: in the data most compounds retested in dose-response had high values

| Structure (SMILES) | Percent Effect [%] |
| --- | --- |
| O=C(CCc1ccccc1)C1CCCN(C(=O)c2ncc(F)cc2F)C1 (stereo not given) | -13.78 |
| O=C(C1CCCC1)N1CCC(c2ccnc(Nc3cnccn3)n2)C1 (stereo not given) | 92.23 |
| COc1cccc2c1N(Cc1noc(C(C)(C)C)n1)CCC2 | 5.292 |
| COc1cccc(-c2nc(CNCc3cccnc3)cs2)c1 | 6.915 |
| Cc1cccnc1NC(=O)CNC(=O)c1ccccc1Cl | -60.17 |
| CC(C)C(C(=O)N1CCC2(CC1)CN(C)C(=O)O2)c1ccccc1 (stereo not given) | -0.7993 |
| O=C(NC[C@H]1OC[C@@H](NC2CCOCC2)[C@@H]1O)c1cccs1 | -3.226 |
| O=C(NCCC(O)c1ccco1)c1ccccc1Br (stereo not given) | 14.27 |
| CC(C)C(O)CNC(=O)Nc1ccc(F)c(Cl)c1 (stereo not given) | 4.966 |
| CN(C(=O)CC1=CCCCC1)C1CCCN(C2Cc3ccccc3C2)C1 (stereo not given) | -26.45 |
| CC(C)c1cc(C(=O)N2CCN(Cc3ccc(C#N)cc3)CC2)n[nH]1 | 1.28 |
| Cc1cccc(N2CCN(CCC(=O)NCc3cnc(C)cn3)CC2)c1 | -29.47 |
| CC1CCCN(S(=O)(=O)NCc2ccccc2Cn2cncn2)C1 (stereo not given) | 105.5 |
| CC(C)=CCNC1CCCN(c2ccc(C)nn2)C1 (stereo not given) | -19.9 |
| O=C(NCc1cccc(N2CC=CC2)c1)NC1CC1 | 1.832 |
| Cc1cccc(SC2CCN(C(=O)CCNS(C)(=O)=O)CC2)c1 | 90.55 |
| NCC1CN(c2nc(-c3ccccc3)nc3c2CCNCC3)CCO1 (stereo not given) | 2.56 |
| CC(C)Cc1noc(CNc2ccccc2CC(=O)N(C)C)n1 | 7.405 |
| Cc1cccc(NCc2ncc(C(C)(C)C)o2)c1 | -14.59 |
| CCc1nc2n(n1)CC(NCc1nc(C)c(C)o1)CC2 (stereo not given) | -17.82 |
| COCC1N(C(=O)Nc2ccccc2)[C@H]2CC[C@]1(O)CC2 (stereo not given in full) | 103.1 |
| CCN(CC)C(=O)CN1CCC2(C=Cc3cc(Cl)c(C)cc3O2)CC1 | 113.1 |
| COCc1noc(CN2CC(=O)N(C)c3ccccc3C2=O)n1 | -11.96 |
| CCc1n[nH]c(C2CN(C(=O)c3cnc(C)cn3)CCO2)n1 (stereo not given) | 99.84 |
| CNc1ccc(CC2CCCN(C(=O)c3cnco3)C2)nn1 (stereo not given) | 129.2 |

| Structure (SMILES) | Percent Effect [%] |
| --- | --- |
| CN1CCN(S(C)(=O)=O)c2ccc(F)cc21 | -0.158 |
| COCCn1ccc(NC(=O)Nc2ccccn2)n1 | 7.746 |
| Cc1nn(C)cc1-c1ccnc(N(C)Cc2noc(C(C)C)n2)n1 | 1.029 |
| Cc1ccc(-c2[nH]c3ccccc3c2C(=O)O)c(C)c1 | 112.6 |
| COc1ccccc1OCc1cc(C(=O)N2CCN(C(C)=O)CC2)n[nH]1 | -25.23 |
| CCSc1ncc(CN(Cc2cnn(C)c2)CC(C)C)cn1 | -10.44 |
| O=C(CCc1ccc(F)cc1)NS(=O)(=O)c1ccc2c(c1)OCCO2 | -1.397 |
| Cc1noc(C)c1CN1CC2(CCN(C(=O)c3ccoc3C)C2)CC1=O (stereo not given) | -6.391 |
| CCN(Cc1nc2c(cnn2C)c(=O)[nH]1)c1ccc(OC)c(OC)c1 | 11.95 |
| CSCCCN1CCC(c2nnc(Cn3ccnc3)n2C2CC2)CC1 | 14.62 |
| CCC(Nc1nnnn1-c1ccccc1)C(=O)NCc1cccs1 (stereo not given) | -3.486 |
| Cc1cc2nc(CO[C@H]3CN(C4CCN(C)CC4)C[C@H]3F)[nH]c2cc1C | -19.54 |
| Cc1noc(C2CCC3(CCN(C(=O)c4ccncn4)CC3)O2)n1 (stereo not given) | 97.14 |
| CCC1(c2ccc(NS(=O)(=O)c3cccs3)cc2)CCC(=O)NC1=O (stereo not given) | 2.702 |
| CC(=O)Nc1nc(CN2CCOC(Cn3cc(C)cn3)C2)cs1 (stereo not given) | 2.495 |
| Cc1cc(C)c(CNC(=O)NCCOc2ccc3c(c2)CCC3)c(=O)[nH]1 | -6.999 |
| CCn1nc(C)cc1C(=O)NCc1nc(C)no1 | 111.2 |
| Cc1ccc(F)cc1C(=O)OCC1CCCN1C(N)=O (stereo not given) | 7.06 |
| Cn1cc(CNC2CCc3c(ccc(=O)n3Cc3cccnc3)C2)cn1.O=C(O)C(F)(F)F.O=C(O)C(F)(F)F (stereo not given) | 105.5 |
| COc1ccc(CCNC(=O)CC(NC(N)=O)c2ccccc2)cc1 (stereo not given) | 5.015 |
| Cc1cc(C)nc(N2CCC(c3cncc(-n4ccnc4)n3)CC2)n1 | 132.5 |
| Cn1cc(-c2cnc(N3CCCC3)nc2)cc1C(=O)O | -13.43 |
| Cc1sc2nc(C(F)(F)F)nc(N3CCCN(C)CC3)c2c1C | 3.641 |
| CCC(NC(=O)c1ccco1)c1nc(C(F)(F)F)cs1 (stereo not given) | -6.981 |
| Cc1nc(CN2C(=O)CCC23CCN(c2ncccc2C)CC3)cs1 | 91.84 |
